Tested on: PvIESI-1 RRM domain (Plasmodium vivax PVP01_0939900 aa 896-1203, GST fusion)
Assay: RBNS R-value (6-mer enrichment in protein-bound RNA vs input library) (ratio); higher = stronger binding preference; the methods of the paper give 50 / 100 / 500 nM protein instead
Experimental: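 RNA Bind-n-Seq: recombinant GST-tagged IESI-1 RRM domain was incubated at room temperature with a random 40-nt in vitro transcribed RNA library at 250, 500 or 1000 nM protein. Bound RNA was pulled down on glutathione beads and sequenced. R-value is the enrichment of each 6-mer in the bound RNA relative to the input library. Each 6-mer sits inside the random 40-mer context, not as an isolated oligo. Values are replicate 1 only.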

Row | Sequence | RBNS R-value (protein concentration: 250 nM) | RBNS R-value (protein concentration: 500 nM) | RBNS R-value (protein concentration: 1000 nM)
1 | AUGAUA | 3.08 | 3.49 | 3.64
2 | UGAUUG | 3.56 | 3.76 | 3.39
3 | AUUGAU | 3.54 | 3.72 | 3.67
4 | GAUGCC | 1.89 | 2.11 | 2.06
5 | UGAUGA | 5.51 | 5.62 | 5.25
6 | UGAUUA | 3.86 | 4.25 | 4.11
7 | GCCCGA | 1.45 | 1.67 | 1.67
8 | UCUGAU | 2.94 | 3.21 | 3.02
9 | UUGAUA | 2.87 | 3.36 | 3.32
10 | UUGAUC | 1.91 | 2.12 | 2.1
11 | UGAUGG | 3.91 | 4.11 | 3.78
12 | UGAUAC | 2.41 | 2.83 | 2.87
13 | AAUGAU | 3.66 | 3.89 | 3.94
14 | UGUGAU | 2.53 | 2.8 | 2.72
